From PubChem BioAssay AID624330 (Southern Research Specialized Biocontainment Screening …, 2012)
Screen size: about 340,000 compounds; about 2,100 (0.62%) were called active.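 Rule for the calls: active = first-screen hits whose inhibition reached a set limit at any dose in the follow-up dose series; inconclusive = inhibition above the set first-screen limit but never retested; inactive = the rest.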 These entries were drawn from the full list. Potency and affinity values are given separately.

Each compound was assayed against Rac GTPase-activating protein 1 (Homo sapiens) (UniProt Q9H0H5) (assay: MgcRacGAP GTPase-activating activity inhibitors, confirmation, biochemical, ADP Hunter fluorescence, primary and confirmatory (AID 624330;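 note: fluorescence reports GDP produced by GAP-driven GTP hydrolysis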)). Conditions: MgcRacGAP-stimulated Rac1 GTP hydrolysis, at 30 µM, hits give high values, GST-tagged Rac1 F28L mutant substrate.
Chain of Rac GTPase-activating protein 1 (Homo sapiens) (Q9H0H5 whole entry, looked up): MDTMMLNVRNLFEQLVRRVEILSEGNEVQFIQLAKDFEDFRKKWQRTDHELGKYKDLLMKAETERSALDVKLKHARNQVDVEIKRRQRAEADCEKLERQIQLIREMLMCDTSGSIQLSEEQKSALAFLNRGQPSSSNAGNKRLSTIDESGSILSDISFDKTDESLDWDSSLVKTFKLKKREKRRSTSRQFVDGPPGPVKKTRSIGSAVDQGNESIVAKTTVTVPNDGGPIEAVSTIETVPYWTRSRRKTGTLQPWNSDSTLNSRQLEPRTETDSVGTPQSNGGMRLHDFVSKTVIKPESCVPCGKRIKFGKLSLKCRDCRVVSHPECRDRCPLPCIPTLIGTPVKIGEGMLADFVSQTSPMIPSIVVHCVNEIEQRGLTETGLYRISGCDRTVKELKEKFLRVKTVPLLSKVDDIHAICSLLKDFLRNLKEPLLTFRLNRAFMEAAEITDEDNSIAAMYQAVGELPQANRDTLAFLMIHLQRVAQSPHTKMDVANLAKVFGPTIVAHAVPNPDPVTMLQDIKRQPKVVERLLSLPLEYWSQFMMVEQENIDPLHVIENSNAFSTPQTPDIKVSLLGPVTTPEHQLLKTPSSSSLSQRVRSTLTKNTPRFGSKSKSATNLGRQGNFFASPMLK

| SMILES | inhibition |
| --- | --- |
| COc1ccccc1-c1nnc(SC)n1C | 7.84% (inactive) |
| CC(=O)N1N=C(c2ccccc2)CC1c1ccc2c(c1)OCO2 (stereo unspecified) | 13.6% (inactive) |
| CC(C)(C)OC(=O)C[C@H]1C/C=C\C[C@@H](CC(=O)NCCO)C(=O)N[C@H](Cc2ccccc2)COC1=O | 5.95% (inactive) |
| CC1Cc2ccccc2N1S(=O)(=O)c1cnc(Cl)c(Cl)c1 (stereo unspecified) | 6.78% (inactive) |
| O=S(=O)(NCC(c1ccc2c(c1)OCO2)N1CCOCC1)c1ccccc1 (stereo unspecified) | 4.31% (inactive) |
| O=C(CCCC1=NS(=O)(=O)c2ccccc2N1)NCCc1ccc(Cl)cc1 | 12.4% (inactive) |
| CN(C1CCCCC1)S(=O)(=O)c1ccc(=S)[nH]c1 | 16.8% (inactive) |
| Cc1cccc(COCC(Cc2ccccc2)N2CCN(C(=O)c3cc(Cl)cc(Cl)c3)CCC2=O)c1 (stereo unspecified) | 10.4% (inactive) |
| Cc1noc(C)c1COc1ccc(C(=O)N2CCN(c3ccccc3O)CC2)cc1 | -2.07% (inactive) |
| O=C(Nc1nc2ccc(F)cc2s1)C1CC(=O)N(c2ccc3c(c2)OCCO3)C1 (stereo unspecified) | 3.42% (inactive) |
| CC(C)(C)c1ccc(NC(=O)COC(=O)C2CCCC2)cc1 | 6% (inactive) |
| O=C(N/N=C/c1ccc(N2CCOCC2)cc1)c1ccccn1 | 3.4% (inactive) |
| COc1ccc(/C=N/Nc2ncnc3sc4c(c23)CCCC4)cc1OC | 2.22% (inactive) |
| COc1cc(/C=N/Nc2ncnc3sc4c(c23)CCC4)ccc1O | 6.14% (inactive) |
| C(=N\Nc1ccccc1)/c1ccc(N2CCOCC2)cc1 | 11% (inactive) |
| Cc1cc2ncn(S(=O)(=O)c3ccc(S(=O)(=O)N4CCCCCC4)cc3)c2cc1C | -3.86% (inactive) |
| Cn1c(SCC(=O)Nc2ccccc2Cl)nnc1C1CC1 | 2.31% (inactive) |
| COc1ccc([N+](=O)[O-])cc1NS(=O)(=O)c1cc(C(=O)O)ccc1OC | -0.88% (inactive) |
| C=CCn1c(C)cc(C(=O)COC(=O)C2CC(=O)N(CCc3ccc(OC)c(OC)c3)C2)c1C (stereo unspecified) | 2.85% (inactive) |
| COc1ccc(C=O)cc1COc1ccc(Cl)cc1[N+](=O)[O-] | 0.45% (inactive) |
| CCCCOc1ccc(C(CC(=O)NC)C(=O)O)cc1 (stereo unspecified) | 1.11% (inactive) |

| SMILES | inhibition |
| --- | --- |
| O=C(Nc1ccc(-c2ccccc2)cc1)c1ccccc1 | 10.2% (inactive) |
| Cc1ccc(NC(=O)C2=C(O)c3ccccc3N(C)S2(=O)=O)cc1 | 10.1% (inactive) |
| Cc1ccc(NC(=O)c2ccccc2)cc1 | 8.58% (inactive) |
| CN1c2ccccc2C(O)=C(C(=O)Nc2ccccc2)S1(=O)=O | 5.83% (inactive) |
| Cc1onc(-c2c(F)cccc2Cl)c1C(=O)N=C(N)N1CCCC1 | 4.34% (inactive) |
| CCOC(=O)C1CCCCN1C(=O)c1oc2c(Cl)cc(C)cc2c1C (stereo unspecified) | -3.11% (inactive) |
| CCCCN(C)C(=O)Cc1c(OC)ccc2cc(Br)ccc12 | 10.7% (inactive) |
| COc1ccc(/C=N/n2cncn2)cc1Cn1nc(C)c([N+](=O)[O-])c1C | 6.36% (inactive) |
| COc1ccc(CN2CCN(C(c3ccc(F)cc3)c3ccc(F)cc3)CC2)c(OC)c1OC | 6.11% (inactive) |
| Cc1ccc(SCCN2CCN(C)CC2)cc1 | -7.97% (inactive) |
| Cc1ccc(SCCN2CCN(CCc3ccccc3)CCC2=O)cc1 | 12% (inactive) |
| CCOc1ccccc1N1CCN(Cc2ccc(OC)c(OC)c2OC)CC1 | 13.8% (inactive) |
| COc1ccc(-n2c(SCC(=O)Nc3ccc(Br)cc3)nc(O)cc2=O)cc1 | 10.3% (inactive) |
| c1ccc(CN2CCC(N3CCN(Cc4ccc5c(c4)OCO5)CC3)CC2)cc1 | 13.3% (inactive) |
| OCCC1CN(Cc2ccncc2)CCN1C1CCCC1 (stereo unspecified) | 5.79% (inactive) |
| O=C(c1ccc(F)cc1)N1CCCC(N2CCN(Cc3ccc4c(c3)OCO4)CC2)C1 (stereo unspecified) | 8.04% (inactive) |
| O=C(c1ccncc1)N1CCN(C2CCCCC2)CC1 | 19.7% (inactive) |
| COCCNC(=O)CC(c1ccccc1)c1ccccc1 | 10.4% (inactive) |
| CCOc1ccc(CN(C)C(=O)CN2C(=O)NC3(CCCc4ccccc43)C2=O)cc1 (stereo unspecified) | 13% (inactive) |
| CC(C)(C)NC(=O)C(c1ccccn1)N(C(=O)c1csnn1)C1CCCC1 (stereo unspecified) | 0.77% (inactive) |
| O=C(COc1ccc(C(=O)Nc2ccc(Cl)cc2)cc1)NCc1ccccc1 | 8.5% (inactive) |

| SMILES | inhibition |
| --- | --- |
| Cc1cc(/C=C2/NC(=O)N(Cc3ccccc3F)C2=O)c(C)n1-c1ccccn1 | 4.33% (inactive) |
| COc1ccc(N(C)S(=O)(=O)c2cccc(C(=O)NCC(c3cccs3)N(C)C)c2)cc1 (stereo unspecified) | 5.09% (inactive) |
| Cc1cc(C)nc(NC(=O)/C=C/c2ccccc2Cl)c1 | 9.19% (inactive) |
| Cc1cc(C)nc(NC(=O)/C=C/c2ccccc2Cl)n1 | 6.5% (inactive) |
| C(=N\N(c1ccccc1)c1ccccc1)/c1ccc(N2CCOCC2)s1 | 15.3% (inactive) |
| Clc1cccc(N/N=C/c2ccc(N3CCOCC3)cc2)c1 | 0.9% (inactive) |
| CC(C)(C)OC(=O)N/N=C/c1ccc(N2CCOCC2)s1 | 25.5% (inactive) |
| O=C(O)c1cc(N/N=C/c2ccc(N3CCOCC3)s2)ccc1Cl | 25.9% (inactive) |
| O=C(N/N=C/c1ccc(N2CCOCC2)s1)c1ccccc1Br | 10% (inactive) |
| C(=N\n1cnnc1)/c1ccc(N2CCOCC2)s1 | 10.2% (inactive) |
| CC(C)NC(=S)N/N=C/c1ccc(N2CCOCC2)cc1 | 0.94% (inactive) |
| CCOC(=O)N/N=C\c1ccc(C)s1 | 3.68% (inactive) |
| Cc1ccccc1S(=O)(=O)N(C)C[C@@H]1OCc2ccccc2-c2c(n(C)c3ccccc23)C(=O)N([C@H](C)CO)C[C@@H]1C | 14.2% (inactive) |
| COc1ccc(Cl)cc1C(=O)NNC(=O)c1n[nH]c2ccccc12 | 4.94% (inactive) |
| Cc1ccc(S(=O)(=O)/N=C(\Nc2cc(C)on2)c2ccc(Cl)cc2)cc1 | 8.35% (inactive) |
| Cc1cn2c(-c3ccc(Cl)cc3)nnc2s1 | -3.08% (inactive) |
| O=C(NCc1cccnc1)C(=O)NCC1OCCCN1S(=O)(=O)c1ccc(Cl)cc1 (stereo unspecified) | 1.54% (inactive) |
| Cc1cc(=O)cc(C)n1-c1ccc2c(c1)nc(C)n2-c1ccccc1 | 2.42% (inactive) |
| Cc1ccc(S(=O)(=O)N2CCN(C(=O)Cc3ccc4c(c3)OCCO4)CC2)cc1C | 6.6% (inactive) |
